Compounds with a hit are over-represented: about 3.5% of the library has one in this group of screens.
TEAD-YAP inh – TEAD-YAP interaction inhibition; HEK-TIYL cells, TEAD-Gal4/YAP UAS-luciferase luminescence; AID 1259422; 1.4% of 640,000 active; inhibition, % at 9.12 µM; in the data active = inhibition above about 32%
MITF inh – inhibitors of human MITF. O75030. AlphaScreen MITF homodimerization, bead proximity signal. inhibition, % at 2.6 µM. 0.91% of 650,000 active. AID 1259374; in the data active = inhibition above about 50%
FBW7 act – activators of human E3 ligase FBW7; Q969H0; AlphaScreen FBW7–phospho-cyclin E peptide binding, activator screen; normalized activity (activation), % at 26.1 µM; 0.13% of 650,000 active; AID 1259310; in the data active = normalized activity above about 1.9%;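 note: purified mutant Fbw7 with reduced substrate affinity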
GPR151 ag – activates the human receptor GPR151 | Q8TDV0 | PathHunter beta-arrestin GPR151 cells, luminescence | activation, % at 11.2 µM | 1% of 650,000 active | AID 1508602; in the data active = activation above about 4.9%
GPR151 conf act – confirmation of human GPR151 activators; activation, % at 11.2 µM; AID 1508609; 6,700 tested, under 10 active; GPR151 PathHunter beta-arrestin cells, luminescence, 90 min; % of EA-reagent control over plate median; shares compounds with GPR151 ag;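 active = mean percent activation across replicates above the confirmation screen cutoff of 4.91%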
GPR119 ag – counter-screen for GPR151 activators: effect on human GPR119; shares compounds with GPR151 ag; GPR119 PathHunter beta-arrestin cells, luminescence, 90 min; 0 = compound-well median, 100 = enzyme-acceptor control; activation, % at 11.2 µM; 0.3% of 6,700 active; AID 1508611;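 active = mean percent activation in the counterscreen above 29.09%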;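 note: counterscreen on off-target GPR119 to flag nonselective hits from the GPR151 activator screen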
Numbers stand for hits.

`COC(=O)C1(CCSC)NC(c2ccccc2C)C2C(=O)N(C)C(=O)C21` (stereo not drawn) gave TEAD-YAP inh inactive, MITF inh inactive, FBW7 act inactive and GPR151 ag inactive.
CCOC(=O)CNC(=O)CSc1ncnc2scc(-c3ccc(Cl)cc3)c12 was read as TEAD-YAP inh inactive, MITF inh inactive, FBW7 act inactive and GPR151 ag inactive.
Screening CCCCCCOc1ccccc1/C=C1/N=C(c2ccc(Cl)cc2)OC1=O returned TEAD-YAP inh inactive, MITF inh inactive, FBW7 act inactive and GPR151 ag inactive.
For COc1ccccc1Nc1c2c(nc3ncnn13)CCC2 the results were TEAD-YAP inh inactive, MITF inh inactive, FBW7 act inactive and GPR151 ag inactive.
Screening Cc1ccc2[nH]c(=O)c(CN(CC3COCCO3)S(=O)(=O)c3ccc(F)cc3)cc2c1 (stereo not drawn) returned TEAD-YAP inh inactive, MITF inh inactive, FBW7 act inactive, GPR151 ag 5.3, GPR151 conf act inactive and GPR119 ag inactive.
For CC(C)N1CCC(N2CCN(Cc3ccc(-c4ccc(Cl)cc4)o3)CC2CCO)CC1 (stereo not drawn) the results were TEAD-YAP inh inactive, MITF inh inactive, FBW7 act inactive, GPR151 ag 6.6, GPR151 conf act inactive and GPR119 ag inactive.
`CCOc1cc(/C=N/NC(=O)c2cccnc2)cc(Br)c1O` gave TEAD-YAP inh inactive, MITF inh inactive, FBW7 act inactive and GPR151 ag inactive.
Cc1nnc(SCC(=O)NCCC(c2ccccc2)c2ccccc2)s1 was read as TEAD-YAP inh inactive, MITF inh inactive, FBW7 act inactive, GPR151 ag 5.0, GPR151 conf act inactive and GPR119 ag inactive.
Screening CCOc1ccc(NC(=O)Nc2nnc(CSCc3ccccc3)s2)cc1 returned TEAD-YAP inh inactive, MITF inh inactive, FBW7 act inactive, GPR151 ag 7.0, GPR151 conf act inactive and GPR119 ag inactive.
CCOc1cc(/C=C(/C#N)C(=O)NCc2ccccc2)ccc1OC was read as TEAD-YAP inh inactive, MITF inh inactive, FBW7 act inactive and GPR151 ag inactive.
CCOc1ccc(-c2cccc(NC(=O)COc3ccc(C(=O)c4ccccc4)cc3)c2)nn1 was read as TEAD-YAP inh inactive, MITF inh inactive, FBW7 act inactive, GPR151 ag 7.3, GPR151 conf act inactive and GPR119 ag inactive.
Screening O=C(N/N=C/C=C\c1ccco1)c1ccncc1 returned TEAD-YAP inh inactive, MITF inh inactive, FBW7 act inactive and GPR151 ag inactive.
Screening CCN1CCN(CC(=O)Nc2ccc(C(C)=O)cc2)CC1 returned TEAD-YAP inh inactive, MITF inh inactive, FBW7 act inactive, GPR151 ag 7.5, GPR151 conf act inactive and GPR119 ag inactive.
Screening CN(Cc1ccccc1)C1CCN(Cc2ccccn2)CC1 returned TEAD-YAP inh inactive, MITF inh inactive, FBW7 act inactive and GPR151 ag inactive.
`Cc1ccc(OCCOCCN2CCOCC2)c(C)c1` gave TEAD-YAP inh inactive, MITF inh inactive, FBW7 act inactive and GPR151 ag inactive.
For CN(C)CC(C)(O)c1ccc2c(c1)CN(Cc1ccc3c(c1)OCCO3)CCO2 (stereo not drawn) the results were TEAD-YAP inh inactive, MITF inh inactive, FBW7 act inactive, GPR151 ag 4.9, GPR151 conf act inactive and GPR119 ag inactive.
Screening Cc1ccc(NC(=O)C2CCN(S(=O)(=O)c3ccc(Cl)s3)CC2)cc1 returned TEAD-YAP inh inactive, MITF inh inactive, FBW7 act inactive, GPR151 ag 5.9, GPR151 conf act inactive and GPR119 ag inactive.
`CS(=O)(=O)N(CC(=O)N1CCN(c2ccc(F)cc2)CC1)c1ccc(Cl)cc1` gave TEAD-YAP inh inactive, MITF inh inactive, FBW7 act inactive, GPR151 ag 5.6, GPR151 conf act inactive and GPR119 ag inactive.
For COC(=O)C1=C(C)N(c2cccc(Cl)c2)C(=O)/C1=C\c1ccc2c(c1)OCO2 the results were TEAD-YAP inh inactive, MITF inh inactive, FBW7 act inactive and GPR151 ag inactive.

Assay outcomes as filed in PubChem BioAssay.
